# Results published in PubChem BioAssay (EPA / NIEHS).
# Inconclusive results are not listed. Activity calls are given as the source filed them. Rule for the calls: active = hit-call score of the fitted dose curve at least 0.9, where 1 is the maximum; inconclusive = response in the unintended direction; inactive = score below 0.9.
# Experiment: ACEA_ER_AUC_viability: ACEA Biosciences xCELLigence Real-Time Cell Analysis on Estrogen Receptor Agonism for Viability (AID 2283782);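 note: continuous compound exposure with impedance area under curve over 80 h; hit means loss of impedance signal meaning reduced cell growth or viability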
# Method in brief: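 T47D cells preconditioned in phenol red-free RPMI with charcoal-stripped FBS, then dosed with 8-point 1:4 series from 100 uM (up to 0.5% DMSO). Impedance monitored up to ~80 h; area-under-curve loss versus DMSO taken as viability.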
Compound,AC50,outcome
Clc1ccc(COC(Cn2ccnc2)c2ccc(Cl)cc2Cl)cc1 (stereo unspecified),21.5 µM (active),
COc1ccccc1OC,,inactive
CC(C)CCCCCCOC(=O)c1ccccc1C(=O)OCCCCCCC(C)C,40.9 µM (active),
CC(=[OH+])/C=C(/C)[O-].CC(=[OH+])/C=C(/C)[O-].CC(=[OH+])/C=C(/C)[O-].[Fe],,inactive
COc1ccc(OC)c(C=O)c1,50 µM (active),
COP(=S)(OC)Oc1c(Cl)cc(C)cc1Cl,,inactive
CCCCCCCCCl,,inactive
C=CC(=O)OCCCCCC(C)C,,inactive
O=P(O)(O)CN(CP(=O)(O)O)CP(=O)(O)O,,inactive
COC(=O)Cc1ccccc1,30.7 µM (active),
COP(=S)(OC)Oc1ccc(S(=O)(=O)N(C)C)cc1,,inactive
CCOP(OCC)OCC,,inactive
COP(=S)(OC)Oc1cc(Cl)c(Br)cc1Cl,92.6 µM (active),
O=C(O)C(Cl)(Cl)Cl,,inactive
CCCCCCCCC(=O)NCc1ccc(O)c(OC)c1,50 µM (active),
CC(=[OH+])/C=C(/C)[O-].CC(=[OH+])/C=C(/C)[O-].CC(=[OH+])/C=C(/C)[O-].[Al],72.6 µM (active),
CCCCCCCCCCCCCCCC[n+]1ccccc1,5.69 µM (active),
ClCCBr,,inactive

Compound,AC50,outcome
ClCc1cccnc1,50 µM (active),
Nc1ccc(-c2ccc(N)c(Cl)c2)cc1Cl,,inactive
O=C(CCl)CCl,62.7 µM (active),
CCC(C)c1cccc(C(C)CC)c1O (stereo unspecified),77.1 µM (active),
ClCc1ccccn1,50 µM (active),
CCOC(=O)/C=C(C)/C=C/C[C@@H](C)CCCC(C)C,87.8 µM (active),
COc1ccc(C(O)(c2cncnc2)C2CC2)cc1 (stereo unspecified),67.6 µM (active),
O=C(O)CCC(F)(C(F)(F)F)C(F)(F)F,,inactive
Cc1cc(=O)[nH]o1,,inactive
O=C(O)Cc1ccccc1,50 µM (active),
CC(C)c1ccc(CO)cc1,,inactive
C[C@@H](Oc1ccc(Cl)cc1Cl)C(=O)O,,inactive
C=CC(=O)N(C)C,50 µM (active),
Nc1cccc(Cl)c1,,inactive
CC1CN1P(=O)(N1CC1C)N1CC1C (stereo unspecified),64.1 µM (active),
O=C(c1ccccc1)C(Cl)Cl,22.6 µM (active),
CCCCP(CCCC)CCCC,27.9 µM (active),
CCc1ccccc1N,,inactive
